These results are taken from PubChem BioAssay (NCI).

Test systems include HCT-15 colon; SNB-75 CNS; SNB-19 CNS; U251 CNS; PC-3 prostate; SK-MEL-5 melanoma; UACC-62 melanoma; SK-MEL-28 melanoma; SN12C renal; UO-31 renal; TK-10 renal; ACHN renal; CAKI-1 renal; A498 renal; CCRF-CEM leukemia; MOLT-4 leukemia; LOX IMVI melanoma; SK-MEL-2 melanoma; EKVX NSCLC.
Common to all, as to assay: NCI-60 one-dose screen, 48 h (100 = growth as untreated, 0 = no growth, -100 = all killed)
Holding throughout (details): 10 µM unless noted

The panel holds about 83,000 compounds, 20% with a hit somewhere; the sample as a whole holds those more often.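 Values shown are percent growth following 48 h exposure of cells in 96-well plates to a single concentration of compound; below 10 was considered active.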 Unmarked numbers belong to inactive results. Activity calls are given as the source filed them.

Regarding `O=C(CN1CCOCC1)Nc1ccc(Cn2nnc3c2C(=O)c2nnn(Cc4ccc(NC(=O)CN5CCOCC5)cc4)c2C3=O)cc1`, the growth is 70.8% in the experiment on HCT-15 colon; -87.4% (active) in the experiment on SNB-75 CNS; -15% (active) in the experiment on SNB-19 CNS; -92.1% (active) in the experiment on U251 CNS; 5.89% (active) in the experiment with PC-3 prostate; -86.9% (active) in the experiment on SK-MEL-5 melanoma. Also, the growth is -77.3% (active) with UACC-62 melanoma; -34.6% (active) with SK-MEL-28 melanoma; -32.1% (active) with SN12C renal; 85.3% in the experiment with UO-31 renal; 79.7% in the experiment with TK-10 renal; 58.7% with ACHN renal. For the same compound, the growth with CAKI-1 renal was 72.9%; in the experiment with A498 renal, -39.8% (active); with CCRF-CEM leukemia, -21.4% (active); with MOLT-4 leukemia, -41.8% (active).

Consider `CCCCN(CC)CCCCCCCCCCN1CCCc2cc(OC)ccc21`, for which the growth with HCT-15 colon was 38.1%; in the experiment on SNB-75 CNS, 93.2%; in the experiment on U251 CNS, 87.4%; in the experiment with PC-3 prostate, 29.9%; with SK-MEL-5 melanoma it was 92.1%; in the experiment on LOX IMVI melanoma, 15%. The growth is 119% in the experiment with SK-MEL-28 melanoma; 92.8% with SK-MEL-2 melanoma; 34.5% with EKVX NSCLC; 87.8% in the experiment on TK-10 renal; 76.7% in the experiment with ACHN renal; 6.91% (active) in the experiment with CAKI-1 renal. For the same compound, the figures for the growth with A498 renal, in the experiment with CCRF-CEM leukemia and in the experiment on MOLT-4 leukemia were 75.9%, 7.28% (active) and -19.6% (active), respectively.

`COc1ccc(-c2csc(NC(=O)CN3CCN(c4cc5c(cc4F)c(=O)c(C(=O)O)cn5C4CC4)CC3)n2)cc1`: the growth with HCT-15 colon is 14.6%; with SNB-75 CNS, 11.7%; in the experiment on SNB-19 CNS it was 16.4%; in the experiment with U251 CNS, 7.92% (active); with PC-3 prostate, 11.2%; in the experiment on SK-MEL-5 melanoma it was -24.6% (active). The growth in the experiment with UACC-62 melanoma is 12.1%; with SK-MEL-28 melanoma, 39.4%; in the experiment on SK-MEL-2 melanoma, -11.5% (active); in the experiment on SN12C renal, 4.18% (active); in the experiment on UO-31 renal, 21%; in the experiment with TK-10 renal, 18%. For the same compound, the growth in the experiment with ACHN renal is 11.8%; in the experiment on CAKI-1 renal, 21.3%; in the experiment on A498 renal, -10.1% (active); with CCRF-CEM leukemia, 22.2%; in the experiment on MOLT-4 leukemia, 24.2%.
